{"source": "PubChem BioAssay (NCATS)", "note": "“And” between values parts separate entries of the source, which are not always exact repeats. Equal entries are not always repeated. Results filed as inconclusive are left out. Entries that show only a call come without a potency. The source made the active and inactive calls. Calls follow the shape of the dose curve; as a rule, active = well fitted curve in the direction sought with a large enough effect; inconclusive = small, poorly fitted or top-dose-only effect, or another doubt; inactive = no such curve, though single readings can be large; an effect the other way counts as inactive or inconclusive."}
{"target": "Peroxisome proliferator-activated receptor alpha (Homo sapiens) (UniProt Q07869)", "sequence (Q07869 whole entry, looked up)": "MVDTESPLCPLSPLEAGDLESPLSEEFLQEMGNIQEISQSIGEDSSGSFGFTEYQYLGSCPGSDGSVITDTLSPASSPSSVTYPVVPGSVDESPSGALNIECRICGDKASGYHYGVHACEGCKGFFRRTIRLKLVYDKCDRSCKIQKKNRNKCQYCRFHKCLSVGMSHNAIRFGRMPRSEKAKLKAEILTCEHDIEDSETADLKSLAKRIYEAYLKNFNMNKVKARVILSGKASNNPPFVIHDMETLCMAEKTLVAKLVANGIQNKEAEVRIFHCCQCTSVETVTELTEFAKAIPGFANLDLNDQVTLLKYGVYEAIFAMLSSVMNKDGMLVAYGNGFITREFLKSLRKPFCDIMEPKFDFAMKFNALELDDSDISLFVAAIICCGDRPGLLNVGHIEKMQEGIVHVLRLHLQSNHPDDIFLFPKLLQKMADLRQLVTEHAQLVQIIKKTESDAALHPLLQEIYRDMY", "experiment": "qHTS assay for small molecule agonists of the peroxisome proliferator-activated receptor alpha (PPARalpha) signaling pathway (AID 651778)", "conditions": "PathHunter PPARalpha complementation, chemiluminescence, 6 h; hits give high values", "how_it_was_run": "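Chemiluminescence from complemented enzyme reported PPARalpha activation in cells after 6 hr of compound treatment at 37 C. The detection reagent was incubated for 60 min at room temperature, and compounds were scored as agonists.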"}
{"smiles": "Oc1c(Cl)cc(Cl)c(Cl)c1Cc1c(O)c(Cl)cc(Cl)c1Cl", "max response": "1.56% (inactive) and 1.87% (inactive)"}
{"smiles": "CCOc1ccccc1C(N)=O", "max response": "-1.03% (inactive)"}
{"smiles": "COc1cc([C@H]2Oc3cc([C@H]4Oc5cc(O)cc(O)c5C(=O)[C@@H]4O)ccc3O[C@@H]2CO)ccc1O", "max response": "-8.58% (inactive)"}
{"smiles": "NCCNc1cccc2ccccc12", "max response": "-2.74% (inactive) and -3.34% (inactive)"}
{"smiles": "CCCCOC(=O)CC(CC(=O)OCCCC)(OC(C)=O)C(=O)OCCCC", "max response": "5.65% (inactive)"}
{"smiles": "OC[C@H]1O[C@@H]2O[C@H]3[C@H](O)[C@@H](O)[C@@H](O[C@H]4[C@H](O)[C@@H](O)[C@@H](O[C@H]5[C@H](O)[C@@H](O)[C@@H](O[C@H]6[C@H](O)[C@@H](O)[C@@H](O[C@H]7[C@H](O)[C@@H](O)[C@@H](O[C@H]8[C@H](O)[C@@H](O)[C@@H](O[C@H]1[C@H](O)[C@H]2O)O[C@@H]8CO)O[C@@H]7CO)O[C@@H]6CO)O[C@@H]5CO)O[C@@H]4CO)O[C@@H]3CO", "max response": "-4.97% (inactive)"}
{"smiles": "NC(=O)c1ccccc1O", "max response": "4.04% (inactive)"}
{"target": "Nuclear receptor ROR-gamma (Homo sapiens) (UniProt P51449)", "sequence (P51449 whole entry, looked up)": "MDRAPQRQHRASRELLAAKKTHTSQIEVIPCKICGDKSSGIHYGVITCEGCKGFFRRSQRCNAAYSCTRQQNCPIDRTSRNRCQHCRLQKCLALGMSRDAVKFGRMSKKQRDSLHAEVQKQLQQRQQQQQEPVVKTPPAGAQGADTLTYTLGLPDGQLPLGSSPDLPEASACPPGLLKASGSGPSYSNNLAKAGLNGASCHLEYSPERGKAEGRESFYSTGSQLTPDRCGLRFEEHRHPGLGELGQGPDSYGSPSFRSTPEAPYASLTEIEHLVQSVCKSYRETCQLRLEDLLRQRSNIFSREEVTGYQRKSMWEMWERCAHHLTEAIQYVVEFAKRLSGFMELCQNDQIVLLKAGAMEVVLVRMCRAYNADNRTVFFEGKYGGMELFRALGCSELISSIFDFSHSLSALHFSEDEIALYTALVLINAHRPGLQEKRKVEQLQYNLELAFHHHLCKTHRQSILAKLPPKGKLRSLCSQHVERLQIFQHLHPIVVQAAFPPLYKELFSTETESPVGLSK", "experiment": "qHTS assay for small molecule antagonists of the retinoid-related orphan receptor gamma (ROR-gamma) signaling pathway (AID 651802); also: nearly all actives have a fitted effect of over 60% in size; also: potency is read from the fitted curve at half-maximal effect", "conditions": "ROR-gamma antagonist cell reporter assay; series mostly up to 92.2 µM", "how_it_was_run": "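CHO, TET-inducible ROR + RORE-LUC reporter, 1536-well qHTS. Compound pinned, doxycycline added, 16hr 37C/5% CO2. ONE-Glo, 30 min RT, luminescence; signal drop scored as antagonism.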"}
{"smiles": "CCCN(CCC)S(=O)(=O)c1ccc(C(=O)O)cc1", "Potency": "inactive"}
{"smiles": "CCOc1ccc(NC(C)=O)cc1", "Potency": "inactive"}
{"smiles": "COc1ccc(C(Cl)=C(c2ccc(OC)cc2)c2ccc(OC)cc2)cc1", "Potency": "18.8 µM (active)"}
{"smiles": "O=C(O)c1ccc(S(=O)(=O)N(Cl)Cl)cc1", "Potency": "inactive"}
{"smiles": "COc1ccc(C(=O)c2ccccc2)c(O)c1", "Potency": "inactive"}
{"smiles": "C/C=C/c1ccc(O)c(OC)c1", "Potency": "inactive"}
{"smiles": "Oc1c(Cl)cc(Cl)c(Cl)c1Cc1c(O)c(Cl)cc(Cl)c1Cl", "Potency": "1.06 µM (active)"}
{"smiles": "CCOc1ccccc1C(N)=O", "Potency": "inactive"}
{"smiles": "OC[C@H]1O[C@@H]2O[C@H]3[C@H](O)[C@@H](O)[C@@H](O[C@H]4[C@H](O)[C@@H](O)[C@@H](O[C@H]5[C@H](O)[C@@H](O)[C@@H](O[C@H]6[C@H](O)[C@@H](O)[C@@H](O[C@H]7[C@H](O)[C@@H](O)[C@@H](O[C@H]8[C@H](O)[C@@H](O)[C@@H](O[C@H]1[C@H](O)[C@H]2O)O[C@@H]8CO)O[C@@H]7CO)O[C@@H]6CO)O[C@@H]5CO)O[C@@H]4CO)O[C@@H]3CO", "Potency": "inactive"}
{"system": "not listed separately", "experiment": "qHTS for compounds that reverse cellular toxicity of Amyloid beta (A-beta) peptide in yeast: LOPAC Validation Assay (AID 720559)", "conditions": "yeast expressing A-beta; series mostly up to 46.1 µM", "how_it_was_run": "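Here, A-beta-toxic yeast grow with test compounds at 30 C for 48 hr before optical density at 600 nm is recorded; data are normalized against DMSO and the FeCl3-clioquinol control.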"}
{"smiles": "CCOC(=O)[C@H](CCc1ccccc1)N[C@@H](C)C(=O)N1[C@H](C(=O)O)C[C@H]2CCCC[C@@H]21", "outcome": "inactive"}
{"smiles": "CC(C)(C)NC[C@H](O)COc1nsnc1N1CCOCC1", "outcome": "inactive"}
{"smiles": "NC(N)=NCc1cccc(I)c1", "outcome": "inactive"}
{"smiles": "CN=C(N)NCCC[C@H](N)C(=O)O", "outcome": "inactive"}
